Source: PubChem BioAssay (EPA / NIEHS)
Calls of active or inactive are those of the source. How the source made its calls: active means hit-call score of the fitted dose curve at least 0.9, where 1 is the maximum; inactive means score below 0.9.

Legend:
[1] = ATG_EGR_CIS: Attagene CIS-FACTORIAL HepG2 Assay for human Early Growth Response 1 (EGR1) (AID 2282938); settings: HepG2 Attagene CIS-FACTORIAL EGR reporter mRNA; actives raise or lower the signal
Procedure, shortened: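 Read-out: fluorescent reporter-mRNA fragments resolved by capillary electrophoresis after RT-PCR, 24 h post-dose in transiently transfected HepG2. Endogenous transcription-factor activity reported via cis-element-regulated reporter units; gain or loss fitted relative to DMSO.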

[2] = ATG_M_19_CIS: Attagene CIS-FACTORIAL HepG2 Assay for M19 Transcription Factor (Internal Marker) (AID 2282939); settings: HepG2 Attagene CIS-FACTORIAL M19 internal marker reporter; actives raise or lower the signal
Procedure, shortened: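 HepG2 cells transiently transfected with cis-regulated multiplexed reporter units, dosed 24 h. Reporter mRNA quantified by RT-PCR and capillary electrophoresis; internal background marker fitted bidirectionally versus DMSO.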

[3] = ATG_ERE_CIS: Attagene CIS-FACTORIAL HepG2 Assay for Estrogen Response Element (ERE) (AID 2282940); settings: HepG2 ERE cis-reporter, Attagene RNA transcript; actives raise or lower the signal
Procedure, shortened: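 HepG2 cells transiently transfected with multiplexed cis-element reporter units, measuring endogenous transcription factor activity; ERE reporter mRNA quantified after 24 h exposure by RT-PCR, fluorescent labelling, HpaI digestion and capillary electrophoresis. Bidirectional change versus DMSO.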

[4] = ATG_Ets_CIS: Attagene CIS-FACTORIAL HepG2 Assay for human Erythroblast Transformation Specific (ETS) (AID 2282941); settings: HepG2 ETS cis-reporter transcription; AC50: actives raise or lower the signal unless noted; outcome: actives raise or lower the signal unless noted
Procedure, shortened: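 Bidirectional fit versus DMSO of reporter mRNA signal, detected by RT-PCR and capillary electrophoresis in HepG2 cells transiently transfected with cis-element reporters and dosed 24 h.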

[5] = target: Hepatocyte nuclear factor 3-beta (Homo sapiens) (UniProt Q9Y261); assay: ATG_FoxA2_CIS: Attagene CIS-FACTORIAL HepG2 Assay for human Forkhead box A2 (FOXA2) (AID 2282942); settings: HepG2 cis-reporter transcription factor activity, 24 h; actives raise or lower the signal
Procedure, shortened: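 Readout: fluorescent reporter transcripts resolved by capillary electrophoresis after RT-PCR. Transiently transfected HepG2, 24 h compound exposure, endogenous TF activity at cis promoter elements. Gain or loss of signal fitted relative to DMSO.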

[6] = ATG_FoxO_CIS: Attagene CIS-FACTORIAL HepG2 Assay for human Forkhead box O (FoxO) (AID 2282943); settings: HepG2 Attagene cis-reporter, FoxO element, mRNA; actives raise or lower the signal
Procedure, shortened: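 HepG2, transient MRTU transfection (cis element, endogenous TFs). Dose 24 h. TriZol RNA → oligo(dT) RT → PCR → 6-FAM primer extension → HpaI cut → CE. Gain/loss vs DMSO.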

[7] = ATG_GATA_CIS: Attagene CIS-FACTORIAL HepG2 Assay for human GATA Binding Protein (AID 2282944); settings: HepG2 GATA cis-element reporter, Attagene multiplex mRNA; actives raise or lower the signal
Procedure, shortened: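 HepG2 cells transiently transfected with multiplexed cis-element reporter units measure endogenous GATA activity; after 24 h compound exposure, reporter mRNA quantified by RT-PCR and capillary electrophoresis. Changes fitted in both directions vs DMSO.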

[8] = target: Bile acid receptor (Homo sapiens) (UniProt Q96RI1); assay: ATG_IR1_CIS: Attagene CIS-FACTORIAL HepG2 Assay for human Nuclear Receptor Subfamily 1 Group H Member 4 (NR1H4), IR1 submotif (AID 2282946); settings: IR1 reporter transcription, actives raise or lower the signal
Procedure, shortened: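 HepG2 cells transiently transfected with multiplexed cis-element reporter units read endogenous transcription factor activity. After 24 h compound exposure, reporter mRNA was quantified by RT-PCR, fluorescent labelling, HpaI digestion and capillary electrophoresis; bidirectional fitting versus DMSO baseline.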

[9] = ATG_GRE_CIS: Attagene CIS-FACTORIAL HepG2 Assay for human Glucocorticoid Response Elements (GRE) (AID 2282947); settings: HepG2 GRE cis-reporter, Attagene multiplex mRNA; AC50: actives raise or lower the signal unless noted; outcome: actives raise or lower the signal unless noted
Procedure, shortened: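 Reporter transcripts read by RT-PCR with capillary electrophoresis fluorescence after a 24 h chemical exposure of HepG2 cells transiently transfected with multiple cis-element reporter units. Gain or loss fitted against DMSO.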

[10] = ATG_ISRE_CIS: Attagene CIS-FACTORIAL HepG2 Assay for human Interferon Regulatory Factor 1 (IRF1) binding to an Interferon-Stimulated Response Element (ISRE) (AID 2282948); settings: HepG2 ISRE cis-reporter (Attagene), mRNA transcription readout; actives raise or lower the signal
Procedure, shortened: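 Uses HepG2 liver cells transfected with cis-regulated reporters and measures mRNA 24 h post-dosing through RT-PCR, primer-extension labelling and capillary electrophoresis, with DMSO as negative control.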

[11] = ATG_M_32_CIS: Attagene CIS-FACTORIAL HepG2 Assay for M32 Transcription Factor (Internal Marker) (AID 2282949); settings: HepG2 Attagene cis-factorial M32 reporter, mRNA; actives raise or lower the signal;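 further: background control marker of the multiplexed CIS panel rather than a real target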
Procedure, shortened: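 HepG2 human liver cells transiently transfected with cis-promoter-driven multiple reporter transcription units, dosed 24 h. Reporter mRNA quantified by RT-PCR, FAM-labelled primer extension, HpaI digest and capillary electrophoresis; bidirectional fit versus DMSO baseline.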

[12] = ATG_M_06_CIS: Attagene CIS-FACTORIAL HepG2 Assay for M06 Transcription Factor (Internal Marker) (AID 2282950); settings: HepG2 Attagene CIS-FACTORIAL M06 internal marker reporter; actives raise or lower the signal
Procedure, shortened: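 Internal background marker within multiplexed cis-reporter HepG2 system. Cells transiently transfected, dosed 24 h; reporter mRNA measured by RT-PCR, HpaI digestion and capillary electrophoresis. Bidirectional fit relative to DMSO.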

[13] = target: Hypoxia-inducible factor 1-alpha (Homo sapiens) (UniProt Q16665); assay: ATG_HIF1a_CIS: Attagene CIS-FACTORIAL HepG2 Assay for human Hypoxia Inducible Factor 1 (HIF1A) (AID 2282951); settings: HepG2 Attagene cis-factorial HIF1a reporter transcription; actives raise or lower the signal
Procedure, shortened: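 RT-PCR/capillary electrophoresis fluorescence readout of reporter transcripts from endogenous-TF-driven cis elements in transfected HepG2 cells, 24 h exposure; activity fitted in both directions against DMSO controls.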

[14] = target: Hepatocyte nuclear factor 6 (Homo sapiens) (UniProt Q9UBC0); assay: ATG_HNF6_CIS: Attagene CIS-FACTORIAL HepG2 Assay for human Hepatocyte Nuclear Factor 6 (HNF6) (AID 2282952); settings: HepG2 Attagene cis-factorial HNF6 reporter transcription; actives raise or lower the signal
Procedure, shortened: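 Twenty-four-hour chemical treatment of reporter-transfected HepG2 cells precedes RNA isolation, DNase-treated reverse transcription and PCR of reporter sequences. Labelled fragments are sized by capillary electrophoresis and fitted bidirectionally versus DMSO.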

[15] = target: Heat shock factor protein 1 (Homo sapiens) (UniProt Q00613); assay: ATG_HSE_CIS: Attagene CIS-FACTORIAL HepG2 Assay for human Heat Shock Transcription Factor 1 (HSE) (AID 2282953); settings: HepG2 HSE cis-reporter, Attagene RNA transcription; actives raise or lower the signal
Procedure, shortened: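 HepG2 cells transfected with cis-promoter reporter units sensing endogenous transcription factor activity; reporter mRNA quantified 24 h post-dose by RT-PCR and capillary electrophoresis of 6-FAM-labelled products. Bidirectional fitting against DMSO.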

[16] = ATG_MRE_CIS: Attagene CIS-FACTORIAL HepG2 Assay for human Metal Responsive Element (MRE) (AID 2282954); settings: HepG2 MRE cis-reporter transcription, Attagene multiplex; actives raise or lower the signal
Procedure, shortened: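 Endogenous MRE-dependent transcription read as reporter mRNA in transiently transfected human HepG2 cells at 24 h. RNA reverse-transcribed, PCR-amplified, labelled and resolved by capillary electrophoresis; gain or loss relative to DMSO.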

[17] = ATG_PBREM_CIS: Attagene CIS-FACTORIAL HepG2 Assay for human Phenobarbital-responsive Enhancer Module (PBREM) (AID 2282955); settings: HepG2 PBREM cis-reporter, Attagene multiplexed transcription; actives raise or lower the signal
Procedure, shortened: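 Reporter mRNA read by RT-PCR, 6-FAM primer extension, HpaI digestion and capillary electrophoresis. Transfected HepG2 cells, 24 h compound exposure. Gain or loss of signal fitted bidirectionally relative to DMSO baseline.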

[18] = target: Paired box protein Pax-6 (Homo sapiens) (UniProt P26367); assay: ATG_Pax6_CIS: Attagene CIS-FACTORIAL HepG2 Assay for human Paired Box 6 (PAX6) (AID 2282956); settings: HepG2 CIS-FACTORIAL PAX6 reporter transcription, RNA readout; actives raise or lower the signal
Procedure, shortened: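 DMSO-referenced bidirectional fits of reporter mRNA fluorescence; HepG2 with transient cis-promoter MRTUs, 24 h post-dose, RT-PCR plus capillary electrophoresis detection.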

[19] = ATG_PXRE_CIS: Attagene CIS-FACTORIAL HepG2 Assay for human Pregnane X Receptor Element (PXRE) (AID 2282957); settings: HepG2 Attagene CIS-FACTORIAL PXRE reporter, mRNA; actives raise or lower the signal
Procedure, shortened: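 Bidirectional activity, baselined to DMSO, derived from reporter mRNA fluorescence (RT-PCR plus capillary electrophoresis) in HepG2 cells bearing cis-promoter reporter units, 24 h exposure.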

[20] = ATG_GLI_CIS: Attagene CIS-FACTORIAL HepG2 Assay for human Zinc Finger Protein GLI1 (AID 2282945); settings: HepG2, Attagene cis-factorial reporter mRNA, GLI element; actives raise or lower the signal
Procedure, shortened: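 Bidirectional curve fits relative to DMSO, using reporter mRNA levels from RT-PCR plus capillary electrophoresis. Cells were HepG2 transiently carrying cis-regulated reporter constructs, harvested 24 h after dosing.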

Measured: AC50

Sequence of Heat shock factor protein 1 (Homo sapiens) (Q00613 whole entry, looked up): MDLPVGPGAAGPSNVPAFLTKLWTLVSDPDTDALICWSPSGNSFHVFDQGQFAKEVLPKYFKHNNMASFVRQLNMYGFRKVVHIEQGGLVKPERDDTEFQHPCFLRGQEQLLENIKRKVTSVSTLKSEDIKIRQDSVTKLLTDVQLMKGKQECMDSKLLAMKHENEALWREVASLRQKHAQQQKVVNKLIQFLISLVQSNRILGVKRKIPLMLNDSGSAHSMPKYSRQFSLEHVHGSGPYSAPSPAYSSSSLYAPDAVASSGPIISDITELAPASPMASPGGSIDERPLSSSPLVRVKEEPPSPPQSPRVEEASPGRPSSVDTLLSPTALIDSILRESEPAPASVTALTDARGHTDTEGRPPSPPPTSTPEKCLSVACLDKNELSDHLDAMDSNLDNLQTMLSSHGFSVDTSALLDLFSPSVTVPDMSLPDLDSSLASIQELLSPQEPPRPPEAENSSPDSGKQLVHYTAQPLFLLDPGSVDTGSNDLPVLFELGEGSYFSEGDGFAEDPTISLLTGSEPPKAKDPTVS
Sequence of Hepatocyte nuclear factor 6 (Homo sapiens) (Q9UBC0 whole entry, looked up, the tested form may be a part): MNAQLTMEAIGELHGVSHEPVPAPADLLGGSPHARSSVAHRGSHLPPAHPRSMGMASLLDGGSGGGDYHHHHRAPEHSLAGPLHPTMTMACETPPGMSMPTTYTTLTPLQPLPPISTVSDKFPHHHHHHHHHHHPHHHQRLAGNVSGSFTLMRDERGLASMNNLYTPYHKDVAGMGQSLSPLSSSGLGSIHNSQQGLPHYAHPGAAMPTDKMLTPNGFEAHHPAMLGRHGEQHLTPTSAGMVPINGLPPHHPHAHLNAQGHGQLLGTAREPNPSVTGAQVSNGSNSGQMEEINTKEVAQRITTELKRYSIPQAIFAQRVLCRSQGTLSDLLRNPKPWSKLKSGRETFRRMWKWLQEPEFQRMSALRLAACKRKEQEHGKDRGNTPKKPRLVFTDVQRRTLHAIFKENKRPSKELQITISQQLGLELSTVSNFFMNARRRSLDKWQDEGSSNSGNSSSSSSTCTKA
Sequence of Hepatocyte nuclear factor 3-beta (Homo sapiens) (Q9Y261 whole entry, looked up): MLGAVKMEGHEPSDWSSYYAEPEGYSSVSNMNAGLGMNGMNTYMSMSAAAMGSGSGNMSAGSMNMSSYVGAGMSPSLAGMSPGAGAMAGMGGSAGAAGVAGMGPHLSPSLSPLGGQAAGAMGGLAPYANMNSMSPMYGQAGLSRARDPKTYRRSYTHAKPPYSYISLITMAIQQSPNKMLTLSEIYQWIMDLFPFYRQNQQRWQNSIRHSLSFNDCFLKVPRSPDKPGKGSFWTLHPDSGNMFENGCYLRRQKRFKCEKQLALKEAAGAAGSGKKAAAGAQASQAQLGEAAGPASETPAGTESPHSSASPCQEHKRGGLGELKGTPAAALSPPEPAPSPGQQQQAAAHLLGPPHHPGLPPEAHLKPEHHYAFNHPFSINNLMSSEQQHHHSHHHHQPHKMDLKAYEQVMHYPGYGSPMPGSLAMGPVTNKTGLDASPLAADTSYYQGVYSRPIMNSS
Sequence of Hypoxia-inducible factor 1-alpha (Homo sapiens) (Q16665 whole entry, looked up): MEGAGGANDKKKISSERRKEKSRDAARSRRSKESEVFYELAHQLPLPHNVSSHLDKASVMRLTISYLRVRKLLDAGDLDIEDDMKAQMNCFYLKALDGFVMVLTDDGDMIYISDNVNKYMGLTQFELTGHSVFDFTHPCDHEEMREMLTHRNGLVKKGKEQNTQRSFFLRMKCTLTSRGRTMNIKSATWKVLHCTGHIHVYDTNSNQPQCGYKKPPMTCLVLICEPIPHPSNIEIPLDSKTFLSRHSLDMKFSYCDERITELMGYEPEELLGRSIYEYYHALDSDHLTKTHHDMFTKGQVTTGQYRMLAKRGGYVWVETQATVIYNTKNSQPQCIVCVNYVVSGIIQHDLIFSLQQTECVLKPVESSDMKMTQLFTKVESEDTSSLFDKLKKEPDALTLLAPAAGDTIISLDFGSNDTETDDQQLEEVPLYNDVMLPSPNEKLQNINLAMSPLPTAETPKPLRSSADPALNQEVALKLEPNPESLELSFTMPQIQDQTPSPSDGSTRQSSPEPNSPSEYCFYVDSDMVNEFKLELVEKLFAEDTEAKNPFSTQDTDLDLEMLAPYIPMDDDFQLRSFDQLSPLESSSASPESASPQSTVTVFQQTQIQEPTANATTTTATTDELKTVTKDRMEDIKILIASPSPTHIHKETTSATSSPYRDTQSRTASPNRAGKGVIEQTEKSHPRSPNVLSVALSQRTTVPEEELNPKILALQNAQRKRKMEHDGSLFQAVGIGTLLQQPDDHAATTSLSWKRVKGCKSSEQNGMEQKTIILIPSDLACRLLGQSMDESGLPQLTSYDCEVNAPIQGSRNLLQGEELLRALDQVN
Sequence of Paired box protein Pax-6 (Homo sapiens) (P26367 whole entry, looked up): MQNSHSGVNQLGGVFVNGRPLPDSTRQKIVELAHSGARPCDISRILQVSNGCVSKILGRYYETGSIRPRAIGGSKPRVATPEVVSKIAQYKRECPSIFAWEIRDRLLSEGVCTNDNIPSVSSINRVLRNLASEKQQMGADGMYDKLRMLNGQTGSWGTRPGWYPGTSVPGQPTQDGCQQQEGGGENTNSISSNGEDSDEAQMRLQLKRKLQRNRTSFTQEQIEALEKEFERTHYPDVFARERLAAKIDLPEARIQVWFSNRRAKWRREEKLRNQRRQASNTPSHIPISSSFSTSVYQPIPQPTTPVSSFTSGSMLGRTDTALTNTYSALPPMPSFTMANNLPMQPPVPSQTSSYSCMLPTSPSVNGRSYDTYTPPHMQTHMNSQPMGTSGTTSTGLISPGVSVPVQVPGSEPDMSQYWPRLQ
Sequence of Bile acid receptor (Homo sapiens) (Q96RI1 whole entry, looked up): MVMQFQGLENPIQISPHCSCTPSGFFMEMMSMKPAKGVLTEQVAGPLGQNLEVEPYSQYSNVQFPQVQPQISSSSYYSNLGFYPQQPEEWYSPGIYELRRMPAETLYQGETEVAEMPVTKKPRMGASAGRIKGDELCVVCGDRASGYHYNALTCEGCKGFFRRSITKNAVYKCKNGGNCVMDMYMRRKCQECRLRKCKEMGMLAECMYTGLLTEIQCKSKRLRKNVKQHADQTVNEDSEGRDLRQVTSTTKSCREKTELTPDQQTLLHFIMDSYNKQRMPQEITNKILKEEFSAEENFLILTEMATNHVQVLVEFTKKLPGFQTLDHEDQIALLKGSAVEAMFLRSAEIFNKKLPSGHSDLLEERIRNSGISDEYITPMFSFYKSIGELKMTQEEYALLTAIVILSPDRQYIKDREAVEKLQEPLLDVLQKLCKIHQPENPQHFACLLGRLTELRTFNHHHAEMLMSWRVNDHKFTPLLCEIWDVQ

Oc1ccc(Cc2ccccc2O)cc1
active: [3] 7.8 µM | [19] 46 µM
inactive: [1] | [2] | [4] | [5] | [6] | [7] | [8] | [9] | [10] | [11] | [12] | [13] | [14] | [15] | [16] | [17] | [18]

C/C=C/C(=O)C1=C(C)CCCC1(C)C
inactive: [2] | [3] | [4] | [5] | [7] | [9] | [11] | [12] | [13] | [17]
active: [1] 55.4 µM | [6] 138 µM | [20] 69.7 µM | [10] 69.9 µM | [14] 65.5 µM | [15] 63.7 µM | [16] 36.5 µM | [18] 39.7 µM | [19] 2.03 µM

Cc1ccc(C(=O)c2ccccc2)cc1
inactive: [1] | [2] | [4] | [5] | [6] | [7] | [20] | [9] | [10] | [11] | [12] | [13] | [14] | [15] | [16] | [18]
active: [3] 27.2 µM | [19] 30.4 µM

CCCCc1oc2ccccc2c1C(=O)c1cc(I)c(OCCN(CC)CC)c(I)c1
active: [1] 20.3 µM | [2] 97.7 µM | [9] 141 µM | [11] 127 µM | [12] 89.1 µM | [13] 7.78 µM | [16] 18.3 µM | [18] 20.2 µM | [19] 1.44 µM
inactive: [3] | [4] | [5] | [6] | [7] | [20] | [10] | [15]

CCC(=O)O
inactive: [1] | [2] | [3] | [4] | [5] | [6] | [7] | [20] | [9] | [10] | [11] | [12] | [13] | [14] | [15] | [16] | [18] | [19]

FC(F)=C(F)C(F)(F)C(F)(F)C(F)(F)C(F)F
inactive: [1] | [2] | [3] | [4] | [5] | [6] | [7] | [20] | [9] | [10] | [11] | [12] | [13] | [14] | [15] | [16] | [17] | [18] | [19]
